Laboratory results published in PubChem BioAssay (EPA / NIEHS).
Results filed as inconclusive are left out. Some structures have more than one record in an assay (separate samples or runs), and their calls can disagree. The source made the active and inactive calls. Rule for the calls: active = hit-call score of the fitted dose curve at least 0.9, where 1 is the maximum; inconclusive = response in the unintended direction; inactive = score below 0.9.

Experiment: CCTE_Mundy_HCI_iCellGluta_NOG_NeuronCount: CCTE's Neurite Outgrowth Assay in iCellGluta cells for Neuron Count, Mundy Lab (AID 2284340);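 note: cells fixed about 48 h after compound addition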
Method: CCTE_Mundy_HCI_iCellGluta_NOG is a multiplexed, cell-based-readout assay that uses iCell GlutaNeurons from FUJIFILM Cellular Dynamics, Inc. (FCDI), human glutamatergic enriched neurons derived from induced pluripotent stem (iPS) cells, with measurements taken at 50.33 hours after chemical dosing in a microplate: 96-well plate.CCTE_Mundy_HCI_iCellGluta_NOG_NeuronCount is one of four components of the CCTE_Mundy_HCI_iCellGluta_NOG assay. It measures cell viability related to number of neurons using High Content Imaging of fluorescently labelled markers.Data from the assay component CCTE_Mundy_HCI_iCellGluta_NOG_NeuronCount was analyzed at the endpoint CCTE_Mundy_HCI_iCellGluta_NOG_NeuronCount in the positive analysis fitting direction relative to DMSO as the negative control and baseline of activity. Using a type of viability reporter, loss-of-signal activity can be used to understand developmental effects.
Exposure starts 2 hours post-plating by adding 10 ul of the working solution to 90 ul of media in the wells for a 1/10 dilution. Forty-eight hours after chemical treatment cells are fixed by direct addition of 100 ul of warm (37C) Dulbecco's phosphate buffered saline (DPBS) fixative solution containing 8% paraformaldehyde, 8% sucrose, and 0.1% of 3 mg/ml Hoechst 33342 into each well. Primary antibodies are prepared by dilution in Immunocytochemical Staining Buffer (ISB), 10X Dulbecco's PBS, 0.1% Saponin, 5% Bovine Serum Albumin, 0.5% NaN3 (Sodium Azide) and betaIII-tubulin (rabbit anti-betaIII-tubulin, 1:800) followed by Alexa Fluor-488 secondary (1:500) to label neuronal cell bodies and neurites. A Cellomics ArrayScan VTi HCS Reader is used for automated image acquisition and analysis of neurite outgrowth.

| SMILES | AC50 | outcome |
| --- | --- | --- |
| O=C(Nc1ccccc1-c1ccc(Cl)cc1)c1cccnc1Cl | 50 µM (active) | inactive |
| CO/N=C(/C1=NOCCO1)c1ccccc1Oc1ncnc(Oc2ccccc2Cl)c1F | 39.4 µM (active) |  |
| COC(=O)N(C(=O)N1CO[C@@]2(C(=O)OC)Cc3cc(Cl)ccc3C2=N1)c1ccc(OC(F)(F)F)cc1 |  | inactive |
| CS(=O)(=O)c1cc(C(F)(F)F)ccc1C(=O)c1cnoc1C1CC1 |  | inactive |
| CN/C(=N\[N+](=O)[O-])NCc1cnc(Cl)s1 |  | inactive |
| CCSC(=O)N1CCCCCC1 |  | inactive |
| CC(C)(C)C(=O)C(Oc1ccc(Cl)cc1)n1cncn1 (stereo not given) |  | inactive |
| C=C(C)CN(CC)c1c([N+](=O)[O-])cc(C(F)(F)F)cc1[N+](=O)[O-] | 31.1 µM (active) |  |
| CCNC(=O)NC(=O)C(C#N)=NOC |  | inactive |
| CC1(C)C(C=C(Cl)Cl)C1C(=O)OC(C#N)c1cccc(Oc2ccccc2)c1 (stereo not given) |  | inactive |
| N#CN=C1SCCN1Cc1ccc(Cl)nc1 |  | inactive |
| Cc1c(COC(=O)[C@@H]2[C@H](/C=C(\Cl)C(F)(F)F)C2(C)C)cccc1-c1ccccc1 | 12.8 µM (active) |  |
| CNC(=O)Oc1cccc2ccccc12 |  | inactive |
| COP(=S)(OC)SCn1nnc2ccccc2c1=O | 24.4 µM (active) |  |
